# This is a sample that favours compounds with a hit; in the whole collection about 3.2% have one here.
# USP2a inh: inhibitors of human ubiquitin-specific protease USP2a; AID 463254; USP2 core, Ub-CHOP2 coupled fluorogenic reporter, 485/531; 330,000 tested, 0.01% active; Potency, µM (titrated, usually from 38.3 µM), inactives show top-dose activity change, negative = inhibition, actives largely listed as inhibitors; O75604;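 further: potency means the concentration at half of the fitted maximal effect; plate controls were DMSO wells for no effect and full inhibition by NEM control for full effect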
#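 Cell-free coupled assay: 10nM USP2 core preincubated 30min RT with compound in Tris-HCl pH 8.0/CaCl2/CHAPS buffer, then 25nM Ub-CHOP2 and 25nM reporter substrate; fluorescence (Ex 485/Em 531) read after 60min RT, normalized to NEM inhibition, concentration-response curves fitted.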
# PLK1 PBD block: blocks phosphopeptide binding to human PLK1 polo-box domain. Plk1 PBD binding of FITC phosphopeptide, fluorescence polarization. Potency, µM, inactives show max response, negative = inhibition, usual class: inhibitors. P53350. 360,000 tested, 2.8% active. AID 720504; further: potency means the concentration at half of the fitted maximal effect; series mostly up to about 57 µM; nearly all actives have a fitted effect of over 65% in size
# Target sequence (P53350 whole entry, looked up, the tested form may be a part): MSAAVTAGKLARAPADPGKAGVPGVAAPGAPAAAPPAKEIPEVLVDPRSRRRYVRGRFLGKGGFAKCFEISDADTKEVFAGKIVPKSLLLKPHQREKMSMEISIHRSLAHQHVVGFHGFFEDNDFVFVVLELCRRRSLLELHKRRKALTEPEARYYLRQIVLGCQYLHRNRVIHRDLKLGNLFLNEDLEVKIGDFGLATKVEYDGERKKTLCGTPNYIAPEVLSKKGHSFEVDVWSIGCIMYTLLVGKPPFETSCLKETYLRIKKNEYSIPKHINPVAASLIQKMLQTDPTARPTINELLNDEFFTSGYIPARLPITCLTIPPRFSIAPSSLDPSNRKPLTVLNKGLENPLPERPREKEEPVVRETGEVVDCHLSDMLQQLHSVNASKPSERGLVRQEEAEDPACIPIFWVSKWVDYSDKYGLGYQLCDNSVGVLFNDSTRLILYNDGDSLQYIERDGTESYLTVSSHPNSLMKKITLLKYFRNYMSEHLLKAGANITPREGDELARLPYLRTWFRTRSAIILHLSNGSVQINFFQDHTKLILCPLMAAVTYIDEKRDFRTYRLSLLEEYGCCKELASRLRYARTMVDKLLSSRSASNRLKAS
# USP1 inh: blocks the human USP1/UAF1 deubiquitinase complex; O94782; AID 743255; recombinant USP1/UAF1, Ub-Rhodamine cleavage fluorescence; 390,000 tested, 0.23% active; Potency, µM (highest dose often 57.1 µM), for the others: at the highest dose activity change, negative = inhibition, actives largely listed as inhibitors; further: potency means the concentration at half of the fitted maximal effect; nearly all actives have a fitted effect of over 60% in size
#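 1 nM enzyme complex + cpd, 15 min RT; start with Ub-Rho 150nM final; kinetic fluorescence ex 480/em 540, 6 reads q60 s. Buffer 50mM HEPES pH 7.8, 0.5mM EDTA, 0.1 mg/ml BSA, 1mM TCEP, 0.01% Tween-20.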
# Coupling enz: coupling enzyme interference in Giardia aldolase counter-screen | AID 2472 | coupling enzyme system counterscreen, AmpLite Red fluorescence | 290,000 tested, 0.67% active | activity change, negative = inhibition, % at 58.2 µM, hits read low; in the data active means activity change below about -30%
#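 Counterscreen lacking aldolase: glyceraldehyde-3-phosphate coupling-enzyme reagent preincubated 10 min at RT with compound (at 57.5 uM final), then substrate/coupling system with AmpLite Red added; fluorescence read at 525/598 nm after 20 min RT.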
# VDR inh: vitamin D3 receptor (human) inhibition. VDR-SRC2-3 peptide fluorescence polarization, 2 h. Potency, µM, for inactives: max response, negative = inhibition, actives largely listed as inhibitors. 400,000 tested, 0.93% active; further: potency means the concentration at half of the fitted maximal effect
#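 Signal is fluorescence polarization, reporting how far test compounds block the interaction of VDR with the SRC2-3 coregulator peptide after a 2 h room-temperature incubation.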
# GALK inhibitor: inhibitors of human galactokinase | Purified GALK, Kinase-Glo residual ATP luminescence | Potency, µM (series often up to 57.5 µM), for inactives: at the top dose activity change, negative = inhibition, most hits filed as inhibitors | 270,000 tested, 0.007% active; further: potency means the concentration at half of the fitted maximal effect
#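 Human GALK (5 nM) with 35 uM ATP and 100 uM galactose in 20 mM HEPES pH 8.0, 5 mM MgCl2, 60 mM NaCl, 1 mM DTT, 0.01% BSA. After 1 h at room temperature, leftover ATP was read by Kinase-Glo Plus luminescence.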
# The depositor's hits bear a star; ? = inconclusive; . = no result shown. Unless noted, the call rests on the fitted dose curve; in most records, active means well fitted curve in the direction sought with a large enough effect; inconclusive means small, poorly fitted or top-dose-only effect, or another doubt; inactive means no such curve, though single readings can be large; an effect the other way counts as inactive or inconclusive. Unless noted, on the % scale 0 is the no-effect control and ±100 the full control effect.
SMILES,USP2a inh,PLK1 PBD block,USP1 inh,Coupling enz,VDR inh,GALK inhibitor
Cc1cccc(N2NC(=O)/C(=C/c3ccc(-c4ccc(Cl)c(C(=O)O)c4)o3)C2=O)c1,-6%,17µM*,-22%,9,?,0%
O=C1C(=Cc2cn(-c3ccccc3)nc2-c2ccc(OCc3ccccc3F)cc2)SC(=S)N1CCS(=O)(=O)O,.,9.5µM*,.,.,.,.
COc1ccc(-n2c(N)c(C(=O)NCC3CCCO3)c3nc4ccccc4nc32)c(OC)c1 (stereo unspecified),4%,-2%,-26%,-30*,-5%,4%
C=CCc1cccc(CNc2nc3ccccc3n2CCC)c1O,0%,4%,-22%,-1,8%,1%
N/C(CS(=O)(=O)c1ccccn1)=N\OC(=O)c1ccccc1Cl,2%,-1%,?,0,6%,6%
CCN1/C(=C2/SC(=S)N(C)C2=O)C=Cc2cc(C)ccc21,.,-20%,-1%,.,31%,.
O=C(CCCOc1ccccc1)N1CCCCC1,-9%,-4%,-19%,-2,-3%,1%
O=[N+]([O-])c1cccc(-c2nc(-c3ccccc3)no2)c1,1%,19µM*,3%,1,-9%,6%
CC(c1ccccc1)N1C(=O)c2ccc(C(=O)Nc3ccccc3C(=O)O)cc2C1=O (stereo unspecified),-2%,24µM*,-25%,.,-20%,-11%
COCCn1c(=O)sc2ccccc2c1=O,2%,3µM*,-13%,0,16µM*,-2%
COc1ccc(-c2cc(C(F)(F)F)nc(SCC(=O)N3CCOCC3)n2)cc1OC,-2%,-9%,-16%,0,-11%,-1%
Cc1ccc(/C=C/C(=O)Nc2ccc(S(=O)(=O)Nc3ncccn3)cc2)cc1,4%,-13%,8%,6,-5%,-4%
COCCOCCn1c(/C=C/c2ccccc2)nc2ccccc21,2%,19µM*,?,-15,?,-8%
NC(=S)N=Nc1ccc(O)cc1,.,27µM*,?,.,?,.
Cc1cc(C)n(-c2nc3ccccc3c(=O)n2OCCOc2ccccc2)n1,0%,3.4µM*,-16%,-3,-13%,0%
CCOC(=O)c1c(NC(=O)CC)sc(C(C)=O)c1C,2%,11µM*,0%,1,-24%,2%
CC(=O)Nc1nonc1NC(=O)c1ccc(C(C)(C)C)cc1,2%,-1%,-12%,1,-16%,-1%
CCCn1c(SCC(=O)Nc2ccccc2CC)nnc1C(C)C,1%,3µM*,-5%,1,-17%,1%
Cc1cccc(NC(=O)C2CCN(S(C)(=O)=O)CC2)c1C,3%,-14%,-8%,0,5%,.
CCOC(=O)C1CCN(C(=O)Nc2ccc3nc(-c4ccco4)c(-c4ccco4)nc3c2)CC1,0%,12µM*,?,-45*,?,-4%
Cc1cc(Cl)n2c(nc3cc(F)c(F)cc32)c1C#N,-6%,?,-18%,0,16µM*,-18%
Cc1ccc(NC(=O)CNC(=O)c2ccc3c(c2)OCO3)nc1,4%,-5%,-19%,-5,9%,-4%
COc1ccc(Cn2c(=O)c3cccnc3n(CC(=O)Nc3ccc(C)c(F)c3)c2=O)cc1,.,.,1%,.,-2%,.
CC1CCc2c(ccc3ccccc23)C1=O (stereo unspecified),.,-7%,-21%,.,6%,.
Cc1ccc(F)cc1NC(=O)N1CCCN(C(=O)OC(C)(C)C)CC1,-1%,-4%,-2%,2,2%,0%
SMILES,USP2a inh,PLK1 PBD block,USP1 inh,Coupling enz,VDR inh,GALK inhibitor
Cc1cc2cc(C(c3nnnn3CC3CCCO3)N3CCCc4ccccc43)c(=O)[nH]c2cc1C (stereo unspecified),1%,0%,-20%,4,27%,-6%
Cc1onc(-c2ccccc2)c1C(=O)NCc1ccco1,3%,-12%,1%,3,-12%,1%
CCOC(=O)C1=C(CSc2nc(C)ccc2C#N)OC(N)=C(C#N)C1c1cccc(OC)c1OC (stereo unspecified),-1%,21µM*,?,-15,15%,-1%
CC(C)=CC[C@@H](O)C1=CC(=O)c2c(O)ccc(O)c2C1=O,.,.,.,.,1.8µM*,.
Cc1nc(NS(=O)(=O)c2ccccc2)sc1NC(=O)OCCN(C)C,?,21µM*,-13%,-1,16%,0%
COc1ccc2ccc3c(c2c1)N=C[C@]1(O3)N(C)c2ccccc2C1(C)C,2%,3µM*,?,-67*,-12%,-2%
COc1ccc(OC)c(C(=O)NC(CC(N)=O)c2ccc(N3CCN(c4ccc(F)cc4)CC3)c([N+](=O)[O-])c2)c1 (stereo unspecified),0%,30µM*,17%,1,?,.
CNC(=S)Nc1ccc(OC)c(OC)c1,1%,-6%,-15%,1,-3%,1%
O=C(Nc1cccc(Cl)c1)N1CCCC1,6%,6µM*,-15%,-3,18µM*,0%
C=CCn1c(SCC(=O)NC2CC2)nc2sc(CC)cc2c1=O,11%,27µM*,-21%,-1,-21%,-2%
N#CC1=C(N)C2=CCCC[C@H]2[C@H](c2ccccc2)C1(C#N)C#N,3%,-27%,-17%,-3,79µM*,-1%
CSc1ncc(C(=O)N2CCN(c3ccc(F)cc3)CC2)c(C)n1,.,.,2%,.,5%,.
N#Cc1c(-c2ccccc2)cc(-c2cccs2)nc1SCC(=O)O,1%,27µM*,-18%,21,?,0%
CCNc1nc(NCC)n2c(SCC(=O)Nc3ccccc3OC(F)F)nnc2n1,4%,-11%,-5%,.,5%,.
C=CCn1c(O)c(CN2CCOCC2)c(C)c(C#N)c1=O,2%,-11%,?,-31*,2%,8%
Cc1ccnc(SCc2ccc(C(=O)O)cc2)n1,2%,12µM*,-26%,3,-22%,.
Cc1nc2c(O)cccc2cc1CO,1%,0%,-8%,-37*,-8%,-3%
Nc1ccc2[nH]ncc2c1,12%,-7%,?,-42*,-17%,1%
COc1ccc(C2CC2/C(=N/O)c2ccccc2)cc1 (stereo unspecified),2%,13µM*,-10%,5,20µM*,-2%
CN(C)S(=O)(=O)n1cc(/C=C(\NC(=O)c2ccccc2F)C(=O)N2CCOCC2)c2ccccc21,-4%,19µM*,-1%,0,?,1%
CCN1/C(=C/c2ccc3cccc(C)c3[n+]2CC)Sc2ccccc21,3%,12%,-19%,5,-3%,-4%

# High-throughput results: PubChem, National Center for Advancing Translational Sciences (NCATS)
